Compound activity as filed in PubChem BioAssay.
An excerpt weighted towards active compounds, which were near 10% of everything screened.
G9a block: G9a (human) methyltransferase inhibition | G9a H3K9 monomethylation, AlphaScreen, 2 h | Potency, µM (highest dose often 102 µM), usual class: inhibitors | Q96KQ7 | 8.8% of 350,000 active; note: nearly all actives have a fitted effect of over 75% in size
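Enzyme 20 nM + cpd, 15 min RT; add b-H3K9 pep 500 nM / SAM 20 uM; 2 h RT; anti-H3K9me1 Ab 0.5 ug/mL + SA donor / anti-rabbit acceptor beads 20 ug/mL each, 10 min; AlphaScreen read.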
GLS inh: glutaminase GLS (human) inhibition; O94925; GLS enzymatic activity, qHTS titration; Potency, µM (doses to about 45.5 µM), most hits filed as inhibitors; 0.21% of 410,000 active
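Enzyme dispensed in phosphate buffer (45 mM, pH 8.2, 0.02% Tween-20), compounds pinned in, then 1 mM L-glutamine solution and the glutamate oxidase–HRP–Amplex Red mix added; fluorescence read immediately and again after 30 min at room temperature.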
JMJD2A Tudor inh: blocks the human JMJD2A Tudor domain | O75164 | AlphaScreen JMJD2A-Tudor / H3K4me3 peptide binding | Potency, µM (highest dose often 114 µM), usual class: inhibitors | 4.4% of 390,000 active; note: nearly all actives have a fitted effect of over 50% in size
BAZ2B inh: BAZ2B (human) inhibition; AlphaScreen BAZ2B-H3K14Ac peptide displacement; Potency, µM (titrated, usually from 114 µM), actives largely listed as inhibitors; 4.4% of 360,000 active; note: nearly all actives have a fitted effect of over 60% in size
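Inhibition is scored as reduced AlphaScreen emission. The BAZ2B/b-H3(5-23)K14Ac complex (50 nM each) in PBS pH 7.4, 0.01% Tween-20 meets compound (up to 110 uM) for 30 min at RT before bead addition.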
HP1b chromo inh: inhibitors of HP1-beta chromodomain binding to methylated histone tails; AlphaScreen HP1-beta / biotin-H3K9me3 peptide binding; Potency, µM (doses to about 114 µM), usual class: inhibitors; 0.56% of 390,000 active; AID 540317; note: nearly all actives have a fitted effect of over 70% in size
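AlphaScreen: HP1-beta (50 nM) preformed 30 min with biotin-H3(1-18)K9me3 peptide (50 nM) in PBS pH 7.4, 0.01% Tween-20. Compound added for 30 min at RT, then streptavidin donor/nickel chelate acceptor beads (10 ug/mL) for 30 min.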
L3MBTL1 inh: L3MBTL1 (human) inhibition. Q9Y468. AID 485360. Potency, µM (titrated, usually from 57.1 µM), actives largely listed as inhibitors. 0.66% of 230,000 active. AlphaScreen L3MBTL1–H3K9me1 peptide binding; note: nearly all actives have a fitted effect of over 60% in size
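AlphaScreen assay: L3MBTL1 (50 nM final) was preincubated 30 min at room temperature with biotinylated H3(1-15)K9me1 peptide (75 nM final), then 30 min with library compounds; streptavidin donor and nickel chelate acceptor beads (10 ug/mL final) added, 30 min dark.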
A number is an active result; 0 = inactive; ? = inconclusive; - = not tested or not shown; ! = a repeat was not active; [ ] = remark or other dose. Calls come from the whole dose curve; as a rule, active = well fitted curve in the direction sought with a large enough effect; inconclusive = small, poorly fitted or top-dose-only effect, or another doubt; inactive = no such curve, though single readings can be large; an effect the other way counts as inactive or inconclusive.

SMILES	G9a block	GLS inh	JMJD2A Tudor inh	BAZ2B inh	HP1b chromo inh	L3MBTL1 inh
O=C(N/N=C/c1sc2ccccc2c1O)c1cccc2ccccc12	0	?	79µM	45µM	0	0
CCOC(=O)c1[nH]c2ccc(Br)cc2c1NC(=O)CCN1CCCCC1	0	-	-	0	-	0
COc1ccc2ccccc2c1/C=N/Nc1cccc(C(=O)O)c1	44.7µM	7.94µM	0	?	0	-
Cc1ccnc2nc(C(=O)Nc3nc4ccccc4s3)nn12	0	0	16µM	0	0	0
Cc1ccc(-n2nc(-c3cccnc3)cc2C(=O)N2CCOCC2)c(C)c1	45µM	0	0	0	0	-
COc1cccc(CNC(=O)CCn2c(=O)c3cccn3c3ccc(F)cc32)c1OC	0	0	0	0	0	-
Cc1nnc(SCC(=O)N(C)CC(=O)Nc2ccccc2Cl)s1	50.1µM	0	0	0	0	0
CCOc1cc(/C=C2\C(=O)ON=C2c2ccccc2)cc(Br)c1O	25µM	8.9µM	25µM	28µM	?	-
Cc1ccc(CSc2nc3nc(C)cc(C)n3n2)cc1	-	0	0	0	0	0
CCOC(=O)c1c(C)n(-c2ccccc2)c2ccc(OC(=O)c3ccccc3Cl)cc12	0	0	0	0	0	-
CN(C(=O)CCc1ccccc1F)C1CCCN(Cc2ccccc2F)C1 (stereo not given)	0[0.501 µM]	?	10µM	0	0	0[2.29 µM]
CCc1ccccc1NS(=O)(=O)c1ccc2c(c1)CCCN2C(=O)C1CCC1	0	0	0	0	0	-
CNC(=S)/N=C(/Nc1ccccc1)c1ccccc1	7.9µM	0	0	?	0	0
C/C(=N\NC(=S)Nc1cc(S(=O)(=O)N2CCOCC2)ccc1Cl)c1ccc(N2CCOCC2)cc1	32µM	0	0	0	0	0
NS(=O)(=O)c1ccc(CCNC(=O)CNCCc2ccccc2)cc1	50µM	0	25µM	50µM	?	-
Cc1cc(O)c2c(c1O)C(=O)[C@]13C(=C2O)C(=O)[C@@H]2[C@@H](O)[C@H]1[C@@H]1[C@H](O)[C@H]3C(=O)C3=C(O)c4c(O)cc(C)c(O)c4C(=O)[C@]312	-	6.3µM	7.9µM	-	?	4.5µM
C/C(CC(C)C)=N\NS(=O)(=O)c1ccc(C)c([N+](=O)[O-])c1	31.6µM	0	?	0	0	0
O=C(CSc1ccccc1C(=O)N1CCN(c2ccc([N+](=O)[O-])cc2)CC1)N1CCCC1	-	0	0	-	0	0
COc1ccccc1NNC(=O)c1cccnc1Oc1ccccc1	7.1µM	?	0	0	0	0
Cc1nnc(NC(=O)c2cccc(S(=O)(=O)N3CCOCC3)c2)s1	0[12.7 µM]	0	0	0	0	-
O=C(NN1CCOCC1)c1cccc2ccccc12	0	?	50µM	0	0	0
Cc1ccc(NC(=O)Cc2ccccc2F)cc1S(=O)(=O)N1CCCCCC1	0[12.7 µM]	0	0	0	0	0
COc1cccc(-c2cc3c(=O)n(-c4ccccc4)c(=S)[nH]c3s2)c1	?	0	0	0	0	0
CCn1nc(NS(=O)(=O)c2ccc([N+](=O)[O-])cc2)c2cc3ccccc3nc21	45µM	0	0	?	0	-
O=S(=O)(c1ccc2c(c1)OCCO2)C1CCN(S(=O)(=O)c2c(F)cccc2F)CC1	-	-	0	-	-	-
SMILES	G9a block	GLS inh	JMJD2A Tudor inh	BAZ2B inh	HP1b chromo inh	L3MBTL1 inh
O=C(CSc1ccccn1)N1CCN(c2ccccc2)CC1	?	0	0	0	0	0
Cn1c(N)c(C(=O)COC(=O)Cc2ccc(Cl)c(Cl)c2)c(=O)n(C)c1=O	-	0	89µM	-	0	0
NNC(=O)c1ccc(CSc2n[nH]c(=O)[nH]c2=O)cc1	4µM	0	0	0	0	0
O=C(/C=C/c1cccnc1)c1ccccc1O	35.5µM	0	0	0	0	-
CC1=C(\C=C/C(C)=C/C=C\C(C)=C\C(=O)O)C(C)(C)CCC1	10µM	-	-	-	-	-
O=C(CCn1c(=O)c2ccccc2n(CC(=O)Nc2ccc(F)cc2)c1=O)NCCc1ccccc1	0	0	0	0	0	-
CCNc1ccc(C(=O)OCC(=O)N(Cc2ccccc2)C(C)(C)C)cc1[N+](=O)[O-]	89µM	0	0	0	0	0
COc1ccc(N2C(=O)C(Cl)=C(Nc3ccccc3O)C2=O)cc1	3.5µM	0	45µM	?	28µM	-
CCn1c(=S)sc2c(=O)n(-c3ccccc3)c(=S)[nH]c21	10µM	0	0	0	0	-
O=c1c2ccccc2nc(COc2ccccc2)n1/N=C/c1cc([N+](=O)[O-])ccc1O	0	0	0	0	0	0
CCOc1cc(CN2CCc3c([nH]c4ccccc34)C2)ccc1OC	11.2µM	0	3.16µM	50.1µM	?	0
C[C@H](Cc1ccccc1)Nc1ncnc2c1ncn2[C@@H]1O[C@H](CO)[C@H](O)[C@H]1O	0	-	-	-	-	-
CCc1ccccc1NC(=O)[C@@H](c1ccccc1)N1Cc2ccccc2C1=O	0	0	0	0	0	-
COCC(=O)N/N=C\c1ccc(OC/C=C/c2ccccc2)c(OC)c1	0	0	0	0	0	-
Cc1ccnc(NC(=O)c2ccccc2[N+](=O)[O-])c1	10µM	0	0	0	?	0
CCN(CC)S(=O)(=O)c1cccc(-c2n[nH]c(=S)n2/N=C/c2ccc(Br)cc2)c1	?	0	?	0	0	0
COC(=O)c1sccc1NC(=S)N1C(C)CCCC1C (stereo not given)	10µM	0	0	0	0	-
COc1ccc(C(=O)/C=C/c2ccc(O)cc2)c2c1CC(O)C(C)(C)O2 (stereo not given)	-	0	?	-	0	0
COc1cc(C2C3=C(Nc4ncnn42)c2ccccc2CC3)cc(OC)c1OC (stereo not given)	32µM	0	0	0	0	0
Cc1cc(C)n(-c2nc3ccccc3nc2N2CCN(c3cccc(C(F)(F)F)c3)CC2)n1	0	0	0	0	0	-
CCOc1ccc(NC(=O)CSc2nnc3c(n2)[nH]c2ccc(S(=O)(=O)N(C)C)cc23)cc1	-	-	?	-	0	-
COC(=O)c1ccccc1NC(=S)N1CCN(c2ccc(OC)cc2)CC1	?	0	56.2µM	-	0	-
CSc1ccccc1C(=O)Nc1ncn[nH]1	1.6µM	0	79µM	?	0	0
CCCCn1c(=O)n(-c2cc(OC)ccc2OC)c(=O)c2c3c(sc21)CN(C(C)=O)CC3	0	0	0	0	0	-
COc1cccc(C=C2Cc3ccccc3C2=O)c1	-	0	-	-	-	-
CCN(CC)C(=O)Cn1nnc(-c2ccc(C)o2)n1	4µM	0	0	0	0	0
COc1cc(C(=O)NC(=S)NNC(=O)[C@H]2C[C@@H]2c2ccccc2)cc(OC)c1OC	40µM	0	0	0	0	0
C#CC(C)(CC)NC(=O)Cn1nnc(-c2ccc(OCc3ccccc3F)cc2)n1 (stereo not given)	0	0	0	0	0	-
COc1cc2nc(N3CCN(C(=O)OCc4ccccc4)C(C(=O)NC(C)(C)C)C3)nc(N)c2cc1OC (stereo not given)	5.6µM!	-	-	-	-	-
